Test results as given in PubChem BioAssay (NCATS).
Values joined by “and” are separate entries in the source; they are usually repeats but may differ in a detail not shown here. Identical values can stand only once. Records with an inconclusive call do not appear. Active and inactive are the calls of the source. Calls follow the shape of the dose curve; as a rule, active = well fitted inhibition curve with a large enough effect; inconclusive = small, poorly fitted or top-dose-only effect; inactive = flat fitted curve, though single readings scatter.

Tested on: KB-3-1
Test: Cytotoxic Profiling of Annotated Libraries Using Quantitative High-Throughput Screening (AID 1296008); also: nearly all actives have a fitted effect of over 60% in size
Conditions: Five cell lines viability, CellTiter-Glo ATP luminescence, 48-72 h; max response: hits give low values
Method in brief: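 Compounds were pin-transferred onto cells and incubated 48 or 72 hr at 37 degree Celsius, 95% humidity. CellTiter-Glo was added, plates sat 10 min at room temperature, then ATP-coupled luminescence was imaged as the viability read-out.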
% is scaled to controls: 0 for no effect and ±100 for the full control effect.

| Compound | max response |
| --- | --- |
| O=P(O)(O)OC(Cn1cncn1)(Cn1cncn1)c1ccc(F)cc1F | -21.6% (inactive) |
| c1cnc2cc3c(cc2n1)[C@@H]1CNC[C@H]3C1 | -10.7% (inactive) |
| CCCCCCCCCCCCCCCC(=O)OCCC1CCN(CCCN2c3ccccc3Sc3ccc(S(=O)(=O)N(C)C)cc32)CC1 | -4.82% (inactive) |
| CC(=O)S[C@@H]1CC2=CC(=O)CC[C@]2(C)[C@H]2CC[C@@]3(C)[C@@H](CC[C@@]34CCC(=O)O4)[C@H]12 | -24% (inactive) |
| CC1(S(=O)(=O)O)CC(=O)c2ccccc2C1=O (stereo not drawn) | 5.99% (inactive) |
| CC1(C)S[C@@H]2[C@H](NC(=O)[C@H](N)c3ccccc3)C(=O)N2[C@H]1C(=O)OCOC(=O)[C@@H]1N2C(=O)C[C@H]2S(=O)(=O)C1(C)C | -17% (inactive) |
| COCC1=C(C(=O)OC(C)OC(=O)OC(C)C)N2C(=O)[C@@H](NC(=O)/C(=N\OC)c3csc(N)n3)[C@H]2SC1 (stereo partly drawn) | -19.8% (inactive) and -4.94% (inactive) |
| CN1CCN(CCCN2c3ccccc3Sc3ccccc32)CC1 | -4.85% (inactive) |
| O=C(CCCN1CCC(n2c(=S)[nH]c3ccccc32)CC1)c1ccc(F)cc1 | 8.28% (inactive) |
| COC[C@H](c1ccc(C(F)(F)F)cc1)N1CCN(C2(C)CCN(C(=O)c3c(C)ncnc3C)CC2)C[C@H]1C | -20% (inactive) |
| CC(CCC1(O)OC2CC3C4CC=C5CC(O[C@@H]6O[C@H](CO)[C@@H](O[C@@H]7O[C@@H](C)[C@H](O)[C@@H](O)[C@H]7O)[C@H](O)[C@H]6O[C@@H]6O[C@@H](C)[C@H](O)[C@@H](O)[C@H]6O)CCC5(C)C4CCC3(C)C2C1C)CO[C@@H]1O[C@H](CO)[C@@H](O)[C@H](O)[C@H]1O (stereo partly drawn) | 6.64% (inactive) |
| O=[N+]([O-])c1ccc(Oc2ccc(N=C=S)cc2)cc1 | -16.8% (inactive) |
| O=C(CO)[C@@H](O)[C@H](O)[C@H](O)CO | -8.15% (inactive) |
